Data on 37 compounds can be found in PubChem BioAssay (NCI).

This is part of a sample that, as a whole, favours compounds with a hit. Of some 83,000 tested, about 20% had one in any assay.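 Testing used 96-well plates and a 48-hour single-concentration exposure. Example: -40 means 40% of the starting cells died.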 Active and inactive are the calls of the source. Rule for the calls: active = growth percent below 10; inactive = the rest.

The test system of the first assay is NCI/ADR-RES ovarian. The assay is described as follows: NCI-60 one-dose screen, 48 h (100 = growth as untreated, 0 = no growth, -100 = all killed). The following applies: 10 µM unless noted.
As for `O=C(Nc1nc2ccc(C(F)(F)F)cc2s1)c1cc(Cl)ccc1O`, the growth is -4.36% (active).

In the case of `NC(N)=NC(N)=Nc1cc2ccccc2c2ccccc12`, the growth was 80.4% (inactive).

Regarding `CC(=O)Oc1c2c(nc3c1c1ccccc1n3Cc1ccccc1)-c1ccccc1C2`, the growth is 85.5% (inactive).

Take `CN1C(=O)c2cc(Cl)nc3c(NC(=O)c4cccc(Cl)c4)c(Cl)c(NC(=O)c4cccc(Cl)c4)c1c23`: the growth was 27.5% (inactive).

With `CCOCCc1c(O)nc(SC)[nH]c1=O`, the growth is 96.5% (inactive).

Turning to `COc1ccc2[nH]c(=O)c(/C=C/C(=O)/C=C/c3ccc(O)c(OC)c3)cc2c1`, the growth was 47.9% (inactive).

`CCOC(=O)c1c(C)nc2c(c1N)/C(=C/c1cccs1)C(=O)N2Cc1ccccc1`: the growth is 79% (inactive).

With `COc1ccc2c(c1)Oc1nc(N)c(C#N)c(N)c1C2Sc1ccc(O)cc1` (stereo not drawn), the growth is 106% (inactive).

Consider `O=C(Nc1nccs1)c1noc2ccccc12`, for which the growth was 106% (inactive).

With `Cc1cccc(C)c1NCc1nnc(-c2ccco2)o1`, the growth was 97.3% (inactive).

On to `CCOC(=O)C1=C(C)n2nc(CC#N)c(C#N)c2NC1c1ccc(Cl)cc1` (stereo not drawn), for which the growth was 91.9% (inactive).

For `Cc1cc(Cl)cc(CN(Cc2ccccc2)Cc2c(O)ccc3ccccc23)c1O`, the growth was 96.5% (inactive).

As for `COc1ccc(Cl)c([N+](=O)[O-])c1`, the growth is 102% (inactive).

`COc1cc(C)ccc1Oc1nc(Nc2ccc(N3CCOCC3)cc2)ncc1N=Cc1cc(C(F)(F)F)cc(C(F)(F)F)c1`: the growth is 69.9% (inactive).

Regarding `Nc1c(C(=O)Nc2cccc3ccccc23)sc2nc3c(cc12)COCC3`, the growth was 26.8% (inactive).

For the compound `O=C1CCC23OC(C(O)c4ccccc4N12)C1C(Br)=NOC13` (stereo not drawn), the growth is 106% (inactive).

Consider `O=Cc1[nH]c(Sc2ccccc2)c2ccccc12`, for which the growth is 69.7% (inactive).

For `COc1ccc(-c2cc(-c3nnc(SCC(=O)Nc4ccc(/C(C)=N\O)cc4)n3-c3ccccc3)c3cc(OC)ccc3n2)cc1`, the growth was 71.3% (inactive).

Turning to `COc1ccc(OCC(=O)OC(C)C)cc1`, the growth was 93.3% (inactive).

For the compound `CC1=C(CCCOC(=O)NCCCl)C2=C(C)C3(CC3)[C@@](C)(O)C(=O)C2=C1`, the growth was 29.2% (inactive).

With `Nc1ccccc1NS(=O)(=O)c1ccc(Cl)cc1`, the growth is 97.3% (inactive).

Turning to `C=CCn1c(SCC(=O)Nc2ccc(C(=O)/C=C/c3cc(OC)c(OC)c(OC)c3)cc2)nnc1-c1ccccc1`, the growth is 102% (inactive).

As for `NS(=O)(=O)c1ccc(C2C3=C(CCCC3=O)OC3=C2C(=O)c2ccccc2C3=O)cc1` (stereo not drawn), the growth was 56.9% (inactive).

Regarding `COc1ccc2nc3nc4ccc[nH]c4cc3c2c1`, the growth is 96.1% (inactive).

With `NC(=O)CN1C(=O)c2ccccc2C1=O`, the growth was 102% (inactive).

With `COc1cccc(C(=O)OCCn2nc3c4c(cccc42)C(=O)c2ccccc2-3)c1O`, the growth was 22.5% (inactive).

The subject of the next assay is T-47D breast. The assay is described as above. The following applies: 10 µM unless noted.
Consider `O=C(Nc1nc2ccc(C(F)(F)F)cc2s1)c1cc(Cl)ccc1O`, for which the growth was -5.13% (active).

Take `NC(N)=NC(N)=Nc1cc2ccccc2c2ccccc12`: the growth is 30.2% (inactive).

Regarding `CC(=O)Oc1c2c(nc3c1c1ccccc1n3Cc1ccccc1)-c1ccccc1C2`, the growth is 56.7% (inactive).

Take `CN1C(=O)c2cc(Cl)nc3c(NC(=O)c4cccc(Cl)c4)c(Cl)c(NC(=O)c4cccc(Cl)c4)c1c23`: the growth was 22.1% (inactive).

In the case of `CCOCCc1c(O)nc(SC)[nH]c1=O`, the growth is 110% (inactive).

As to `COc1ccc2[nH]c(=O)c(/C=C/C(=O)/C=C/c3ccc(O)c(OC)c3)cc2c1`, the growth is 26% (inactive).

For the compound `CCOC(=O)c1c(C)nc2c(c1N)/C(=C/c1cccs1)C(=O)N2Cc1ccccc1`, the growth was 43% (inactive).

Regarding `O=C(CCc1nnc2sc(OCc3ccccc3)nn12)c1nc2ccc([N+](=O)[O-])cc2[nH]1`, the growth was 97.7% (inactive).

As for `COc1ccc2c(c1)Oc1nc(N)c(C#N)c(N)c1C2Sc1ccc(O)cc1` (stereo not drawn), the growth is 50.7% (inactive).

For the compound `O=C(Nc1nccs1)c1noc2ccccc12`, the growth was 57.5% (inactive).

As for `Cc1cccc(C)c1NCc1nnc(-c2ccco2)o1`, the growth was 80.6% (inactive).

As to `CCOC(=O)C1=C(C)n2nc(CC#N)c(C#N)c2NC1c1ccc(Cl)cc1` (stereo not drawn), the growth is 110% (inactive).

Consider `CCOc1ccccc1C(=O)/C=C/c1cc2ccccc2[nH]c1=O`, for which the growth was 4.65% (active).

With `COc1cc(NC(=O)Nc2cnc(Nc3ccc(N4CCOCC4)cc3)nc2Oc2ccc(F)cc2)cc(OC)c1`, the growth is 53.5% (inactive).

Consider `Cc1cc(Cl)cc(CN(Cc2ccccc2)Cc2c(O)ccc3ccccc23)c1O`, for which the growth was 89.5% (inactive).

Take `NC[C@@H]1CCN(c2cc3c(cc2F)c(=O)n(N)c(=O)n3Cc2ccc(-c3ccccc3)cc2)C1`: the growth is 89% (inactive).

With `O=C(/C(=C/c1ccc([N+](=O)[O-])cc1)SCc1ccc(F)cc1)c1ccc(Cl)cc1`, the growth is 49.3% (inactive).

`COc1ccc(Cl)c([N+](=O)[O-])c1`: the growth is 84% (inactive).

On to `COc1cc(C)ccc1Oc1nc(Nc2ccc(N3CCOCC3)cc2)ncc1N=Cc1cc(C(F)(F)F)cc(C(F)(F)F)c1`, for which the growth is 57.7% (inactive).

`c1ccc(-c2cn3ccnc3c(-c3ccc4c(c3)ncn4C3CCCCC3)n2)cc1`: the growth was 74.5% (inactive).

On to `Nc1c(C(=O)Nc2cccc3ccccc23)sc2nc3c(cc12)COCC3`, for which the growth is 57.1% (inactive).

`O=C1CCC23OC(C(O)c4ccccc4N12)C1C(Br)=NOC13` (stereo not drawn): the growth was 102% (inactive).

Turning to `O=Cc1[nH]c(Sc2ccccc2)c2ccccc12`, the growth is 44.1% (inactive).

For `CCOC(=O)c1sc(/N=C2\NC(=O)/C(=C/c3ccc(N4CCN(C)CC4)cc3)S2)nc1C`, the growth was 95.5% (inactive).

As for `COc1cc(C2=NN(c3ccccc3)C(c3cccc(Nc4ccnc5cc(C(F)(F)F)ccc45)c3)C2)cc(OC)c1OC` (stereo not drawn), the growth is 76.5% (inactive).

For the compound `COc1ccc(-c2cc(-c3nnc(SCC(=O)Nc4ccc(/C(C)=N\O)cc4)n3-c3ccccc3)c3cc(OC)ccc3n2)cc1`, the growth was 45.4% (inactive).

Turning to `COc1ccc(OCC(=O)OC(C)C)cc1`, the growth was 101% (inactive).

With `CC1=C(CCCOC(=O)NCCCl)C2=C(C)C3(CC3)[C@@](C)(O)C(=O)C2=C1`, the growth was 16% (inactive).

Turning to `Nc1ccccc1NS(=O)(=O)c1ccc(Cl)cc1`, the growth was 106% (inactive).

With `N#Cc1ccc(C2C3=C(CCCC3=O)OC3=C2C(=O)c2ccccc2C3=O)cc1` (stereo not drawn), the growth was 3.02% (active).

Turning to `C=CCn1c(SCC(=O)Nc2ccc(C(=O)/C=C/c3cc(OC)c(OC)c(OC)c3)cc2)nnc1-c1ccccc1`, the growth was 78.8% (inactive).

On to `NS(=O)(=O)c1ccc(C2C3=C(CCCC3=O)OC3=C2C(=O)c2ccccc2C3=O)cc1` (stereo not drawn), for which the growth was -50.7% (active).

As for `COc1ccc2nc3nc4ccc[nH]c4cc3c2c1`, the growth is 38.3% (inactive).

In the case of `COc1ccc(Nc2nc(SCC(C)C)nc(-c3ccc(F)cc3)c2C#N)cc1`, the growth was 65% (inactive).

With `NC(=O)CN1C(=O)c2ccccc2C1=O`, the growth was 89.9% (inactive).

`COc1cccc(C(=O)OCCn2nc3c4c(cccc42)C(=O)c2ccccc2-3)c1O`: the growth is 40.8% (inactive).

Regarding `c1ccc(-c2n(Cc3ccc4ccccc4n3)cc[n+]2Cc2ccc3ccccc3c2)cc1`, the growth was -14.7% (active).
